{
  "source": "paper PMC7862700",
  "about": "“An all-to-all approach to the identification of sequence-specific readers for epigenetic DNA modifications on cytosine”",
  "assay_in_all_cases": "DAPPL (digital affinity profiling via proximity ligation, sequencing); 10 mM Tris-HCl pH 7.5, 50 mM NaCl, 1 mM DTT, 4% glycerol, room temperature, 30 min; GST-TFs on glutathione beads, 16-mer random dsDNA library, 0.1% formaldehyde crosslink after washing; high values mean tight binding",
  "key": {"FEV": {"molecular_target": "T1, FEV (Homo sapiens, UniProt Q99581 1-238)", "T1 sequence": "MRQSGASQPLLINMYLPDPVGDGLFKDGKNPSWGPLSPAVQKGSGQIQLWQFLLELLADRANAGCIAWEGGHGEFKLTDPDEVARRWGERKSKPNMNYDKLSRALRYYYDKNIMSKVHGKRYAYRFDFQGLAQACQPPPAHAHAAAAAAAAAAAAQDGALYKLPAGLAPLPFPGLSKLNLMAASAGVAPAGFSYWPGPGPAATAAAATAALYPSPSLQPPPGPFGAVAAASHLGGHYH", "conditions": "protein: recombinant; tags: N-terminal GST; dsDNA, one strand shown", "outline": "(§1)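 Human transcription factors fused to GST were expressed in yeast, captured on glutathione beads, given DNA barcodes and pooled with a GST-only negative control. Pools were incubated with 200 nmole of a 16-mer random double-stranded DNA library in Tris/NaCl/DTT/glycerol buffer at room temperature for 30 min. They were then washed, crosslinked with 0.1% formaldehyde, proximity-ligated (BsaI/T4 ligase, 1 h, 37 °C), PCR-amplified and sequenced on an Illumina NextSeq500. Binding signal is each 6-mer's read frequency for a factor divided by its frequency for the GST control.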"}, "ETV5": {"molecular_target": "ETV5 (Homo sapiens, UniProt P41161 1-510)", "sequence (P41161 whole entry)": "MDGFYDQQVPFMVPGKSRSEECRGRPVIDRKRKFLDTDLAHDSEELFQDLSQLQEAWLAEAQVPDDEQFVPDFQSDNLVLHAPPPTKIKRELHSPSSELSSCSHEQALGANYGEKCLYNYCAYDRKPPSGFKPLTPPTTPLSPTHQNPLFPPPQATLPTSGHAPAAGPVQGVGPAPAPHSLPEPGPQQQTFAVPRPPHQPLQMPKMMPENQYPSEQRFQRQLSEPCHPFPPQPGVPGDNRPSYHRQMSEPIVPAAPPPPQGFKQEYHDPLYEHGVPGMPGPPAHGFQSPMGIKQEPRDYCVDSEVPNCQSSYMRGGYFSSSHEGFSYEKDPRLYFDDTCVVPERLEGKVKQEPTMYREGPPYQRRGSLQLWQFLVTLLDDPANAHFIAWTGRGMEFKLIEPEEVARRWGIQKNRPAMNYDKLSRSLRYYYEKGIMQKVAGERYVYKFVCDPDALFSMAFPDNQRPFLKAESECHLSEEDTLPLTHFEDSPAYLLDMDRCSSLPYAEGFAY", "conditions": "protein: recombinant; tags: N-terminal GST; dsDNA, one strand shown", "outline": "as §1"}, "HSF1": {"molecular_target": "HSF1 (Homo sapiens, UniProt Q00613 1-529)", "sequence (Q00613 whole entry)": "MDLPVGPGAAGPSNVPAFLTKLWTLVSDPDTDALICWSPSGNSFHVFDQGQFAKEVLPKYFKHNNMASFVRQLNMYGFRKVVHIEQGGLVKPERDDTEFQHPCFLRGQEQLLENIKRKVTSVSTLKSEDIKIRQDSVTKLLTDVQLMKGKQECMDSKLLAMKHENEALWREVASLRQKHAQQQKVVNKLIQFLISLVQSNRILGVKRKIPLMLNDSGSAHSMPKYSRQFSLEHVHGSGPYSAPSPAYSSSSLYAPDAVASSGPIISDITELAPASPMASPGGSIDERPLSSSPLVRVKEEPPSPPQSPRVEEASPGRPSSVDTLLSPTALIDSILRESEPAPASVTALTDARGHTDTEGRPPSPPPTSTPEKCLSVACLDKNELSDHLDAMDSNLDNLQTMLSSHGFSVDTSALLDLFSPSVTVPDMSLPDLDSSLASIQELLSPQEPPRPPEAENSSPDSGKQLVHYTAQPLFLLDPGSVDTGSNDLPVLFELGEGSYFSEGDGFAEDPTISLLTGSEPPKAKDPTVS", "conditions": "protein: recombinant; tags: N-terminal GST; chain copies: 3; dsDNA, one strand shown", "outline": "as §1"}, "SPIC": {"molecular_target": "T2, SPIC (Homo sapiens, UniProt Q8N5J4 1-248)", "T2 sequence": "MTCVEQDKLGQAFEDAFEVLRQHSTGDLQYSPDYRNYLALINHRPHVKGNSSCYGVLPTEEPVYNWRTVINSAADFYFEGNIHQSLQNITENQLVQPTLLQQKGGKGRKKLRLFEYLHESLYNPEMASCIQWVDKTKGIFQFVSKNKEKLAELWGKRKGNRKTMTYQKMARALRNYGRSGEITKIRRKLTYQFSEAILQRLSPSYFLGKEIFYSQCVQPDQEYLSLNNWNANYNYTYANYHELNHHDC", "conditions": "protein: recombinant; tags: N-terminal GST; dsDNA, one strand shown", "outline": "as §1"}, "ELF4": {"molecular_target": "ELF4 (Homo sapiens, UniProt Q99607 1-663)", "sequence (Q99607 whole entry)": "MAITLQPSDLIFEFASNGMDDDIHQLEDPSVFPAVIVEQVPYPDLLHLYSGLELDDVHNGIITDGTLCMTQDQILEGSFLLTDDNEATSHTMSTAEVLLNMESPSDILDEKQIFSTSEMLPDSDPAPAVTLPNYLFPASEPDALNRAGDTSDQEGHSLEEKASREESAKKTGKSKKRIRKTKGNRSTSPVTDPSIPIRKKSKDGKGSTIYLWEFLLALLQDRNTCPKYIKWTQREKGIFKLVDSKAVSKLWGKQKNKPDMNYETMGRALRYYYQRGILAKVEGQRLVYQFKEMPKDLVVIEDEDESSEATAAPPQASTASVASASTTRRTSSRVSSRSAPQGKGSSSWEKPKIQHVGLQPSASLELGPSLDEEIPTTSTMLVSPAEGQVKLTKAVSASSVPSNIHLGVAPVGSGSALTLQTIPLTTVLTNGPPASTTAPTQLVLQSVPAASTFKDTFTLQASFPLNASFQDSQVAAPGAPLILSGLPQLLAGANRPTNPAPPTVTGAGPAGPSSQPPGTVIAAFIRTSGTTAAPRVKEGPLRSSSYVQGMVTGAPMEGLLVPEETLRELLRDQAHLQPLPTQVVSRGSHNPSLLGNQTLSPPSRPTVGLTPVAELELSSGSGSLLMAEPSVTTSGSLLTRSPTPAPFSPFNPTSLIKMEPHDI", "conditions": "protein: recombinant; tags: N-terminal GST; dsDNA, one strand shown", "outline": "as §1"}, "ELK4": {"molecular_target": "T3, ELK4 (Homo sapiens, UniProt P28324-2 1-405)", "T3 sequence": "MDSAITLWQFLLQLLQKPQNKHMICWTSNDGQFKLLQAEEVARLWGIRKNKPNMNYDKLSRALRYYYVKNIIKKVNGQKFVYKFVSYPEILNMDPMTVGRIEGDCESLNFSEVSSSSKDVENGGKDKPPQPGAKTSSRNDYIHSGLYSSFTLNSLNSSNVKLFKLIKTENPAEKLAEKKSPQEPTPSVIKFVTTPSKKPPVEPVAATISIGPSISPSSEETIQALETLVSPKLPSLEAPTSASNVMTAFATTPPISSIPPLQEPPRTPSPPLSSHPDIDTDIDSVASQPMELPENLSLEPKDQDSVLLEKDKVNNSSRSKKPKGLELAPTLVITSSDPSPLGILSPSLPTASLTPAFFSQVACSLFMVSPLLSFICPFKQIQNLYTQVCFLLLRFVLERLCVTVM", "conditions": "protein: recombinant; tags: N-terminal GST; dsDNA, one strand shown", "outline": "as §1"}, "ETV2": {"molecular_target": "T4, ETV2 (Homo sapiens, UniProt O00321 1-342)", "T4 sequence": "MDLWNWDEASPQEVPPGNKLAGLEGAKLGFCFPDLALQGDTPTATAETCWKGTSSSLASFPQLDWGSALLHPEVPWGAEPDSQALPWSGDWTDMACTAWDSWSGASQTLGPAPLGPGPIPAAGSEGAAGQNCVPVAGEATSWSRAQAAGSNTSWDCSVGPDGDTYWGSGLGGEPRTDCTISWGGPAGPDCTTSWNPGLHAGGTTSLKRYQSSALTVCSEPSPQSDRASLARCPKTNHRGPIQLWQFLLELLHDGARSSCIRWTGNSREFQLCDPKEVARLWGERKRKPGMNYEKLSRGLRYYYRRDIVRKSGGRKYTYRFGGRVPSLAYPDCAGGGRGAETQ", "conditions": "protein: recombinant; tags: N-terminal GST; dsDNA, one strand shown", "outline": "as §1"}, "ELF3": {"molecular_target": "T5, ELF3 (Homo sapiens, UniProt P78545 1-371)", "T5 sequence": "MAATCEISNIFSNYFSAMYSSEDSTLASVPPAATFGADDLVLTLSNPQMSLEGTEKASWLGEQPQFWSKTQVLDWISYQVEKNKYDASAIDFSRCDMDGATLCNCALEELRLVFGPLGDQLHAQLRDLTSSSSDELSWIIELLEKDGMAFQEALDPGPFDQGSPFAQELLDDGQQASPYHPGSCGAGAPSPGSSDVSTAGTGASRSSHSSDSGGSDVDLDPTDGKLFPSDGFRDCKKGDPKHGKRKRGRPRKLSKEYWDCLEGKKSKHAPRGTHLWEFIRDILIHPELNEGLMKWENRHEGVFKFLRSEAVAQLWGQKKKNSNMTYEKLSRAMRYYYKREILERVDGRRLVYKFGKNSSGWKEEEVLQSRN", "conditions": "protein: recombinant; tags: N-terminal GST; dsDNA, one strand shown", "outline": "as §1"}, "CRX": {"molecular_target": "CRX (Homo sapiens, UniProt O43186 1-299)", "sequence (O43186 whole entry)": "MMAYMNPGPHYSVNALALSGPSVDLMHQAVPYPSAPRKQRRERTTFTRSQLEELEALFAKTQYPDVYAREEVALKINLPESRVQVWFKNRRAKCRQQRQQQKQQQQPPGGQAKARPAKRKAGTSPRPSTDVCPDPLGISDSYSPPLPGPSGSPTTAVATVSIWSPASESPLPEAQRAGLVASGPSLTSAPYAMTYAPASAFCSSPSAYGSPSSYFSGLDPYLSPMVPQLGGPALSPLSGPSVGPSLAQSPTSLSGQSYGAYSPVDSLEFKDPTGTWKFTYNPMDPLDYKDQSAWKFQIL", "conditions": "protein: recombinant; tags: N-terminal GST; dsDNA, one strand shown", "outline": "as §1"}, "ETV1": {"molecular_target": "ETV1 (Homo sapiens, UniProt P50549 1-477)", "sequence (P50549 whole entry)": "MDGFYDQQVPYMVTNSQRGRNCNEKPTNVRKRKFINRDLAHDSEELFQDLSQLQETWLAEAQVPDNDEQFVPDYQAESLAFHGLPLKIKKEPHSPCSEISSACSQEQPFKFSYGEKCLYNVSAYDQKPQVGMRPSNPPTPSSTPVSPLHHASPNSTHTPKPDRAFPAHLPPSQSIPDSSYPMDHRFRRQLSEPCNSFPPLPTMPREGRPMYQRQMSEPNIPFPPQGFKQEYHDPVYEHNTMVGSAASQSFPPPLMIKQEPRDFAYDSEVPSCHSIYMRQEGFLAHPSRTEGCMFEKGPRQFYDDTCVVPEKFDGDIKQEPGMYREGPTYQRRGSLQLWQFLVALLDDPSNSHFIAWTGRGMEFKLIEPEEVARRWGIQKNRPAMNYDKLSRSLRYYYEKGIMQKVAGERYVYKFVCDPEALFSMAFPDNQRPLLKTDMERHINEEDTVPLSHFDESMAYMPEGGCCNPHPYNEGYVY", "conditions": "protein: recombinant; tags: N-terminal GST; dsDNA, one strand shown", "outline": "as §1"}},
  "data": [
    {"sequence": "AAATTT", "values": [
      {"measurement": "binding signal", "setting": "FEV", "value": "1.34 fold enrichment (6-mer frequency, TF over GST control)"},
      {"measurement": "binding signal", "setting": "ETV5", "value": "1.36 fold enrichment (6-mer frequency, TF over GST control)"},
      {"measurement": "binding signal", "setting": "HSF1", "value": "1.47 fold enrichment (6-mer frequency, TF over GST control)"},
      {"measurement": "binding signal", "setting": "SPIC", "value": "1.1 fold enrichment (6-mer frequency, TF over GST control)"},
      {"measurement": "binding signal", "setting": "ELF4", "value": "1.19 fold enrichment (6-mer frequency, TF over GST control)"},
      {"measurement": "binding signal", "setting": "ELK4", "value": "1.22 fold enrichment (6-mer frequency, TF over GST control)"},
      {"measurement": "binding signal", "setting": "ETV2", "value": "1.29 fold enrichment (6-mer frequency, TF over GST control)"},
      {"measurement": "binding signal", "setting": "ELF3", "value": "1.43 fold enrichment (6-mer frequency, TF over GST control)"},
      {"measurement": "binding signal", "setting": "CRX", "value": "1.24 fold enrichment (6-mer frequency, TF over GST control)"},
      {"measurement": "binding signal", "setting": "ETV1", "value": "1.35 fold enrichment (6-mer frequency, TF over GST control)"}
    ]}
  ]
}
